Test system in the first assay: not listed separately
As to the kind of experiment: hepatitis C replication reporter changes, two-sided – Huh7 cells, luciferase reporter, HCV replication inhibitor project, primary screen (AID 1109).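 Also: huh7 hepatoma cells harbouring a luciferase neomycin HCV replicon reporter; luciferase luminescence as measure of HCV replicon replication; test concentration not given here.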 The following applies: Huh7 HCV replicon luciferase reporter, 48 h; higher = more signal.
Sequence of Left-right determination factor 2 (Homo sapiens) (O00292 whole entry, looked up): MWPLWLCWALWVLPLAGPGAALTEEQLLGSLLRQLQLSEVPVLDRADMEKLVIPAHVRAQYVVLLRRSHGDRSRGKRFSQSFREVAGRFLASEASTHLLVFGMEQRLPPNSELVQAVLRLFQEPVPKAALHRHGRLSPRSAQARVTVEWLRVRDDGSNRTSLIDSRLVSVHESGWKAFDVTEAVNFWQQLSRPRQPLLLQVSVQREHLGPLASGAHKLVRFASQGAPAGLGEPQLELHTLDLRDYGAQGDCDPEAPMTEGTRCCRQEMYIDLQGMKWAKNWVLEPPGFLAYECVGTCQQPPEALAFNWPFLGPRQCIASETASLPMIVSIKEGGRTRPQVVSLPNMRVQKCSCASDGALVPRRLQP
Compound `CCOC(=O)[C@H](Cc1ccccc1)NC(=O)CCC1CC(OC(=O)NCc2cccc3ccccc23)CC2(CCCC(COC(=O)NCCOc3ccccc3)O2)O1` (stereo partly specified) yielded a z-score of -0.795.

Compound `CCc1cc2c(nc1CC)CCN(CCC(C)=NOC[C@@H](C)[C@H](OCc1ccccc1)C(C)C)C2` came in with a z-score of -1.14.

`O=C1CCCC=C1C(O)C1CCCCC1` (stereo unspecified) showed a z-score of 0.108. On the same count and under the same terms, to `CC(C)=CCCC(C)=CCON=C1C[C@@H](O)[C@@H](O)[C@@H]2[C@@H]3C(=O)N(Cc4ccc5c(c4)OCO5)C(=O)[C@@H]3CC[C@@H]12` belongs 0.298. The compound `CC(C)=CCCC(C)=CCON=C1[C@H]2CCn3c(=O)n(-c4ccccc4)c(=O)n3[C@H]2[C@H](O)[C@@H]2O[C@H]12` displayed a z-score of -3.17.

As for `C=CCOCC1CN2[C@@H](CC[C@@H](C)[C@@H]2c2ccc(Br)cc2)C(=O)O1` (stereo partly specified), the z-score is -0.121. `CCCC[C@H]1CN2[C@@H](CC[C@@H](C)[C@@H]2c2ccc(Br)cc2)C(=O)O1` returned a z-score of -1.04. `CC(C)CON=C1[C@H]2CCn3c(=O)n(C)c(=O)n3[C@H]2[C@H](O)[C@@H]2O[C@H]12` gave a z-score of 0.104.

On to `O=C1C=C[C@@H](O)[C@@H]2[C@@H]3C(=O)N(c4cccc(Oc5ccccc5)c4)C(=O)[C@@H]3CC[C@@H]12`, for which the z-score was -2.07. For `Cc1cc(C)c(-c2cc([C@H](C)ON=C[C@@H](C)[C@H](OCc3ccccc3)C(C)C)on2)c(C)c1`, the z-score is -2.06. Turning to `C[C@@H]1C=CCC(=O)OC[C@H](C)C(=O)N[C@@H](Cc2ccccc2)C(=O)OC1`, the z-score turned out to be 0.962. `CCOC(=O)NN=C1C[C@@H](O)[C@@H](O)[C@@H]2[C@@H]3C(=O)N(C[C@@H]4CCCO4)C(=O)[C@@H]3CC[C@H]12` showed a z-score of -0.0078. The same measure, in the same setting: to `COc1ccc(-c2cnnc(CCCn3ccnc3-c3ccccc3)n2)cc1` belongs -2.57; to `CCOC(=O)[C@H](Cc1ccccc1)NC(=O)CCC1CC(OC(=O)NCc2ccc3c(c2)OCO3)CC2(CCCC(COC(=O)NCCc3ccc(Cl)cc3)O2)O1` (stereo partly specified), 0.615.

`CCO[C@H](c1cc(OC)cc([N+](=O)[O-])c1OC)[C@H](C)[C@@H](OC)[C@H](C)C=CCC(=O)OC` registered a z-score of 0.899. Consider `CCN(CC)CC(O)CN1CCCCc2nc(C)c(C)cc21` (stereo unspecified), for which the z-score is 0.932. In turn, `O=C1CCCC=C1C(O)c1ccc([N+](=O)[O-])cc1` (stereo unspecified) had a z-score of -0.67. Same read-out and setting: the same measure for `CCOC(=O)[C@H](Cc1ccccc1)NC(=O)CCC1CC(OC(=O)NCCc2ccc(F)cc2)CC2(CCCC(COC(=O)NCCOc3ccccc3)O2)O1` (stereo partly specified): -1.05; for `COC(=O)[C@H](Cc1ccccc1)NC(=O)[C@@H](C)CO`: -0.499.

In turn, `CCOC(=O)CCN1C(=O)[C@H]2[C@H]3[C@H](O)[C@H](O)CC(=NOCC=C(C)CCC=C(C)C)[C@H]3CC[C@H]2C1=O` returned a z-score of -0.409. On the same count and under the same terms, to `O=C1[C@H]2[C@H]3[C@H](O)[C@H](O)CC(=NO[C@@H]4O[C@H](CO)[C@@H](O)[C@H](O)[C@H]4O)[C@H]3CC[C@H]2C(=O)N1c1ccc(F)cc1F` belongs 0.29; to `O=C1[C@H]2[C@H]3[C@H](O)[C@H](O)CC(=NOCc4ccccc4)[C@@H]3CC[C@H]2C(=O)N1c1cccc(Oc2ccccc2)c1`, 0.0134.

Turning to `O=C1C2=CC[C@H]3C(=O)N(C[C@@H]4CCCO4)C(=O)[C@H]3[C@H]2[C@H](O)[C@@H]2O[C@H]12`, the z-score is -4.56.

For `CCOC(=O)[C@H](CC(C)C)NC(=O)CCC1CC(OC(=O)NCc2ccc3c(c2)OCO3)CC2(CCCC(COC(=O)NCc3ccccc3)O2)O1` (stereo partly specified), the z-score is -0.0695. Compound `CON=C(C)CCN1CCCc2nc(C)c(C)cc21` had a z-score of 0.115.

Another assay concerns the target Left-right determination factor 2 (Homo sapiens) (UniProt O00292). Put plainly: small molecules binding LEFTY2 protein – biochemical, small-molecule microarray, 635 nm fluorescence scan, primary screen (AID 1110). The following applies: higher = more signal.
For the compound `CCOC(=O)[C@H](Cc1ccccc1)NC(=O)CCC1CC(OC(=O)NCCc2ccc(F)cc2)CC2(CCCC(COC(=O)NCc3cccc(C(F)(F)F)c3)O2)O1` (stereo partly specified), the composite z-score was determined as 0.763. Turning to `C[C@H]1CC[C@@H](C(=O)O)N[C@@H]1c1ccc(C#Cc2ccccc2)cc1`, the composite z-score turned out to be 0.753. Same read-out and setting: the same measure for `C[C@H]1CC[C@H]2C(=O)OC(COc3ccc(C(C)(C)C)cc3)CN2[C@@H]1c1ccc(Br)cc1` (stereo partly specified): 0.0037; for `OC[C@H]1O[C@H](C#Cc2ccccc2)C=C[C@@H]1O`: 0.484.

`CC(C)(C)N1C(=O)[C@H]2[C@H]3[C@H](O)[C@H](O)CC(=NOC[C@@H](O)COCc4ccco4)[C@@H]3CC[C@H]2C1=O` yielded a composite z-score of 0.0349. Still for that read-out and setting: the same measure for `COC(=O)[C@H](C)NC(=O)CCC1CC(OC(=O)NCc2ccc3c(c2)OCO3)CC2(CCCC(COC(=O)NCc3ccccc3)O2)O1` (stereo partly specified): 0.508. `O=C1[C@H]2[C@H]3[C@H](O)[C@H](O)CC(=NOC[C@@H](O)COCc4ccco4)[C@@H]3CC[C@H]2C(=O)N1Cc1ccccc1` had a composite z-score of 1.19. Take `COc1ccc(COC(=O)NN=C2C[C@@H](O)[C@@H](O)[C@@H]3[C@@H]4C(=O)N(C5CCCCC5)C(=O)[C@@H]4CC[C@@H]23)cc1`: the composite z-score was 0.0141. Regarding `CC(=O)OC[C@H]1O[C@@H](ON=C(C)CCN2CCCCc3nc(C)c(C)cc32)[C@H](OC(C)=O)[C@@H](OC(C)=O)[C@@H]1OC(C)=O`, the composite z-score worked out at 0.962.

For `CCOC(=O)[C@H](CC(C)C)NC(=O)CCC1CC(OC(=O)NCc2ccc3c(c2)OCO3)CC2(CCCC(COC(=O)NCCOC)O2)O1` (stereo partly specified), the composite z-score is 0.249. The compound `CO[C@H]1COC(=O)[C@H](C)COC(=O)[C@@H](OCc2ccccc2)C=C[C@@H]1C` showed a composite z-score of 0.328. `CCOC(=O)[C@H](Cc1ccccc1)NC(=O)CCC1CC(OC(=O)NCc2cccc3ccccc23)CC2(CCCC(COC(=O)NCCOc3ccccc3)O2)O1` (stereo partly specified) came in with a composite z-score of 0.628. For the compound `CCc1cc2c(nc1CC)CCN(CCC(C)=NOC[C@@H](C)[C@H](OCc1ccccc1)C(C)C)C2`, the composite z-score was -0.964. The same measure, in the same setting: the same measure for `O=C1CCCC=C1C(O)C1CCCCC1` (stereo unspecified): -0.0231; for `CC(C)=CCCC(C)=CCON=C1C[C@@H](O)[C@@H](O)[C@@H]2[C@@H]3C(=O)N(Cc4ccc5c(c4)OCO5)C(=O)[C@@H]3CC[C@@H]12`: 0.368; for `CC(C)=CCCC(C)=CCON=C1[C@H]2CCn3c(=O)n(-c4ccccc4)c(=O)n3[C@H]2[C@H](O)[C@@H]2O[C@H]12`: 0.802.

Consider `C=CCOCC1CN2[C@@H](CC[C@@H](C)[C@@H]2c2ccc(Br)cc2)C(=O)O1` (stereo partly specified), for which the composite z-score is 0.0328. On the same count and under the same terms, the same measure for `CCCC[C@H]1CN2[C@@H](CC[C@@H](C)[C@@H]2c2ccc(Br)cc2)C(=O)O1`: 0.671; for `CC(C)CON=C1[C@H]2CCn3c(=O)n(C)c(=O)n3[C@H]2[C@H](O)[C@@H]2O[C@H]12`: 0.494.

As for `O=C1C=C[C@@H](O)[C@@H]2[C@@H]3C(=O)N(c4cccc(Oc5ccccc5)c4)C(=O)[C@@H]3CC[C@@H]12`, the composite z-score came out at 0.594. Take `Cc1cc(C)c(-c2cc([C@H](C)ON=C[C@@H](C)[C@H](OCc3ccccc3)C(C)C)on2)c(C)c1`: the composite z-score was -0.0341. Turning to `C[C@@H]1C=CCC(=O)OC[C@H](C)C(=O)N[C@@H](Cc2ccccc2)C(=O)OC1`, the composite z-score amounted to 0.786. For `CCOC(=O)NN=C1C[C@@H](O)[C@@H](O)[C@@H]2[C@@H]3C(=O)N(C[C@@H]4CCCO4)C(=O)[C@@H]3CC[C@H]12`, the composite z-score was 0.828. Still for that read-out and setting: the same measure for `COc1ccc(-c2cnnc(CCCn3ccnc3-c3ccccc3)n2)cc1`: 0.774. As for `CCOC(=O)[C@H](Cc1ccccc1)NC(=O)CCC1CC(OC(=O)NCc2ccc3c(c2)OCO3)CC2(CCCC(COC(=O)NCCc3ccc(Cl)cc3)O2)O1` (stereo partly specified), the composite z-score was determined as 0.619.

In turn, `CCO[C@H](c1cc(OC)cc([N+](=O)[O-])c1OC)[C@H](C)[C@@H](OC)[C@H](C)C=CCC(=O)OC` returned a composite z-score of -0.0609. Still for that read-out and setting: the same measure for `CCN(CC)CC(O)CN1CCCCc2nc(C)c(C)cc21` (stereo unspecified): 0.31; for `O=C1CCCC=C1C(O)c1ccc([N+](=O)[O-])cc1` (stereo unspecified): 0.387; for `CCOC(=O)[C@H](Cc1ccccc1)NC(=O)CCC1CC(OC(=O)NCCc2ccc(F)cc2)CC2(CCCC(COC(=O)NCCOc3ccccc3)O2)O1` (stereo partly specified): 0.701. Same read-out and setting: the same measure for `COC(=O)[C@H](Cc1ccccc1)NC(=O)[C@@H](C)CO`: 0.597; for `CCOC(=O)CCN1C(=O)[C@H]2[C@H]3[C@H](O)[C@H](O)CC(=NOCC=C(C)CCC=C(C)C)[C@H]3CC[C@H]2C1=O`: 0.199; for `O=C1[C@H]2[C@H]3[C@H](O)[C@H](O)CC(=NO[C@@H]4O[C@H](CO)[C@@H](O)[C@H](O)[C@H]4O)[C@H]3CC[C@H]2C(=O)N1c1ccc(F)cc1F`: 0.382.

In turn, `O=C1[C@H]2[C@H]3[C@H](O)[C@H](O)CC(=NOCc4ccccc4)[C@@H]3CC[C@H]2C(=O)N1c1cccc(Oc2ccccc2)c1` gave a composite z-score of -0.0065.

Consider `O=C1C2=CC[C@H]3C(=O)N(C[C@@H]4CCCO4)C(=O)[C@H]3[C@H]2[C@H](O)[C@@H]2O[C@H]12`, for which the composite z-score came out at 0.153. `CCOC(=O)[C@H](CC(C)C)NC(=O)CCC1CC(OC(=O)NCc2ccc3c(c2)OCO3)CC2(CCCC(COC(=O)NCc3ccccc3)O2)O1` (stereo partly specified) returned a composite z-score of 0.355. On the same count and under the same terms, the same measure for `CON=C(C)CCN1CCCc2nc(C)c(C)cc21`: 0.685.

The record behind these values is PubChem BioAssay.
